Assay [1] has as its target Cellular tumor antigen p53 (Homo sapiens) (UniProt P04637). The experiment in a line: TOX21_p53_BLA_p2_ratio: Tox21 HCT-116 p53 Agonism Beta-lactamase Assay, Ratio, Phase 2 (AID 2283592). A digest of the protocol:
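HCT116 cells carrying a p53-responsive beta-lactamase reporter were plated, incubated 5 h at 37C, then dosed with compounds in DMSO (217-fold dilution) for 16 h. CCF4-AM substrate was added for 2 h at room temperature; the 460/530 nm emission ratio gave gain-of-signal activity relative to DMSO.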

Assay [2] shares this target. The experiment in a line: TOX21_p53_BLA_p3_ratio: Tox21 HCT-116 p53 Agonism Beta-lactamase Assay, Ratio, Phase 3 (AID 2283596). A digest of the protocol: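 HCT116 p53-bla cells (4000/well) given compound in DMSO (217-fold dilution) after 5 h, incubated 16 h at 37C. CCF4-AM substrate 2 h at room temperature; 460/530 nm emission ratio, gain fitted against DMSO.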
Assay [3] in a line: TOX21_p53_BLA_p4_viability: Viability Assessment in the Tox21 HCT-116 p53 Agonism Beta-lactamase Assay, Phase 4 (AID 2283597).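 Note: hits lower the luminescence signal meaning cytotoxicity.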 A digest of the protocol:
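HCT116 p53-bla cells (4000/well) rested 5 h at 37C, then received compounds in DMSO (217-fold dilution) for 16 h at 37C, 5% CO2. CellTiter-Glo was added after the CCF4-AM read, and luminescence was read after 30 min at room temperature.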

Assay [4] concerns the target Cellular tumor antigen p53 (Homo sapiens) (UniProt P04637). The experiment in a line: TOX21_p53_BLA_p5_ratio: Tox21 HCT-116 p53 Agonism Beta-lactamase Assay, Ratio, Phase 5 (AID 2283599). A digest of the protocol:
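HCT-116 p53-bla cells (4000/well) plated 5 h, dosed with compound (217-fold DMSO dilution) for 16 h at 37 C; CCF4-AM substrate 2 h at room temperature. Activity is the 460/530 nm emission ratio (405 nm excitation), fitted in gain-of-signal direction versus DMSO.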

Assay [5] shares this target. The assay can be described thus: TOX21_p53_BLA_p4_ratio: Tox21 HCT-116 p53 Agonism Beta-lactamase Assay, Ratio, Phase 4 (AID 2283601). A digest of the protocol:
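HCT-116 p53 beta-lactamase reporter cells (4000/well) preincubated 5 h, then compound (217-fold dilution of DMSO stock) for 16 h at 37C. CCF4-AM substrate added 2 h at room temperature; 460/530 nm emission ratio fitted upward versus DMSO.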

Assay [6] concerns Thyroperoxidase (TPO), gene 54314. The assay can be described thus: CCTE_Simmons_AUR_rTPO: CCTE's Amplex UltraRed Assay for Thyroperoxidase (TPO) Inhibition, Simmons Lab (AID 2283662). The essentials:
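Cell-free peroxidase activity assay using rat thyroid gland microsomes with excess H2O2 (300 uM) and 25 uM Amplex UltraRed. Compounds tested from 5 nM to 87.5 uM; fluorescence measured after 30 min at 37C, analysed relative to DMSO baseline.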

For assay [7], the target named is Luciferin 4-monooxygenase (Photinus pyralis) (UniProt P08659). The experiment in a line: CCTE_Simmons_QuantiLum_inhib_2: CCTE's Firefly Luciferase Inhibition Assay, Simmons Lab (AID 2283767). A digest of the protocol: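 Counter-screen for nonspecific enzyme inhibition: purified firefly luciferase incubated 30 min at 37C with chemicals up to 87.5 uM final, then luminescence measured after luciferin/dATP injection; activity fitted against DMSO baseline.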

Assay [8] addresses Nucleoli Translocation, AR (gene 367) (UniProt P10275). The assay can be described thus: UPITT_HCI_U2OS_AR_TIF2_Nucleoli_Antagonist: University of Pittsburgh U2OS Androgen Receptor-Transcriptional Intermediary Factor 2 (AR-TIF2) Antagonism High Content Imaging Assay for Nucleoli Translocation (AID 2283997). The essentials:
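U2OS cells co-expressing red-fluorescent-tagged human AR and green-fluorescent-tagged TIF2, imaged by high-content microscopy for nucleolar red fluorescence. Antagonist mode against DHT; primary screen at 20 uM final (0.2% DMSO).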

The target is the same in assay [9]. The experiment in a line: UPITT_HCI_U2OS_AR_TIF2_Nucleoli_Agonist: University of Pittsburgh U2OS Androgen Receptor-Transcriptional Intermediary Factor 2 (AR-TIF2) Agonism High Content Imaging Assay for Nucleoli Translocation (AID 2283998). The essentials:
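Cells express human AR fused to red fluorescent protein and TIF2 fused to GFP. Red fluorescence in the nucleolar region was quantified by high-content imaging and fitted as gain-of-signal against a DMSO baseline. Compounds were tested at 0.195 to 50 uM final (0.5% DMSO).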

Assay [10] deals with Ratio of Nucleoli Translocation and Cytoplasm, AR (gene 367) (UniProt P10275). The experiment in a line: UPITT_HCI_U2OS_AR_TIF2_Nucleoli_Cytoplasm_Ratio_Antagonist: University of Pittsburgh U2OS Androgen Receptor-Transcriptional Intermediary Factor 2 (AR-TIF2) Antagonism High Content Imaging Assay for Ratio of Nucleoli Translocation and Cytoplasm (AID 2283999).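 Note: antagonists lower the DHT-driven ratio of nucleolar to cytoplasmic red signal.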 A digest of the protocol: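 High-content imaging quantifies the red nucleolar:cytoplasmic fluorescence ratio in U2OS cells with AR-RFP and TIF2-GFP. Final concentrations are 20 uM (screen) or 0.195–50 uM (dose response), analysed against DHT as baseline.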

Assay [11] has the same target. The experiment in a line: UPITT_HCI_U2OS_AR_TIF2_Nucleoli_Cytoplasm_Ratio_Agonist: University of Pittsburgh U2OS Androgen Receptor-Transcriptional Intermediary Factor 2 (AR-TIF2) Agonism High Content Imaging Assay for Ratio of Nucleoli Translocation and Cytoplasm (AID 2284000).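 Note: hits raise the red nucleolar to cytoplasm ratio above vehicle.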 The essentials:
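U2OS cells expressing RFP-tagged human AR and GFP-tagged TIF2; high-content imaging ratio of nucleolar to cytoplasmic red fluorescence, fitted as gain of signal vs DMSO. Single point at 20 uM final (0.2% DMSO); concentration-response 0.195-50 uM final (0.5% DMSO).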

A short description of assay [12]: CCTE_Harrill_HTTr_Viability_MCF7: CCTE's 6-hour Cell Viability Assessment for the High-Throughput Transcriptomics (HTTr) Platform, in MCF-7 cells cultured in DMEM + 10% fetal bovine serum, Harrill Lab (AID 2284010; active = hit-call score of the fitted dose curve at least 0.9, where 1 is the maximum; inactive = score below 0.9). The essentials:
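Viability measured through PI dye exclusion by high-content imaging at 6 h post-dosing.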

The nature of assay [13]: CCTE_Harrill_HTTr_Apoptosis_MCF7: CCTE's 6-hour Apoptosis Assessment for the High-Throughput Transcriptomics (HTTr) Platform, in MCF-7 cells cultured in DMEM + 10% fetal bovine serum, Harrill Lab (AID 2284011; active = hit-call score of the fitted dose curve at least 0.9, where 1 is the maximum; inactive = score below 0.9). The essentials:
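MCF-7 cells in DMEM + 10% fetal bovine serum were exposed to chemicals for 6 hours over an eight-point dilution series. Caspase-3/7 activation was imaged by high content imaging with CellEvent Caspase 3/7 Green; bidirectional fitting used DMSO as baseline.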

Assay [14] is described as follows: CCTE_Shafer_MEA_dev_firing_rate_mean: CCTE's Neural Network Formation Assay for Mean Firing Rate, Shafer Lab (AID 2284031; active = hit-call score of the fitted dose curve at least 0.9, where 1 is the maximum; inactive = score below 0.9). The essentials:
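Developing rat cortical networks on MEA plates undergo 12-day compound exposure. Firing frequency, averaged across active electrodes, is integrated as area under the curve over four recording days, referenced to DMSO.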

Assay [15] can be described thus: CCTE_Shafer_MEA_dev_per_burst_spike_percent: CCTE's Neural Network Formation Assay for Percent of Spikes in a Burst, Shafer Lab (AID 2284032; active = hit-call score of the fitted dose curve at least 0.9, where 1 is the maximum; inactive = score below 0.9). The essentials: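 Rat primary cortical neurons on 16-electrode MEA wells, dosed from plating day 0 for 12 days with renewal on DIV 5 and 9; spikes-in-bursts percentage averaged over bursting electrodes, collapsed as AUC across days 5, 7, 9, 12; loss direction versus DMSO.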

Assay [16] can be described thus: CCTE_Shafer_MEA_dev_active_electrodes_number: CCTE's Neural Network Formation Assay for Number of Active Electrodes, Shafer Lab (AID 2284040). The essentials:
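Rat cortical primary cultures, 1.5 x 10^5 cells/well, PEI-coated MEA, laminin drop. Continuous exposure DIV 0–12; full media/compound change DIV 5, 9. Readout: electrodes with mean firing ≥5 spikes/min; AUC across days; loss vs DMSO.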

A short description of assay [17]: CCTE_Shafer_MEA_dev_burst_rate: CCTE's Neural Network Formation Assay for Burst Rate, Shafer Lab (AID 2284042; active = hit-call score of the fitted dose curve at least 0.9, where 1 is the maximum; inactive = score below 0.9). A digest of the protocol:
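Cells plated, treated day 0; recorded DIV 5, 7, 9, 12; fed and re-treated DIV 5, 9. Endpoint: bursts per recording time, active-electrode well mean, trapezoidal AUC, fitted in decreasing direction against DMSO baseline.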

The values that follow come from PubChem BioAssay (EPA / NIEHS).

By AC50 is commonly meant the concentration giving half of the maximal activity seen.

Records with an inconclusive call do not appear. The source made the active and inactive calls. Rule for the calls, unless noted: active = hit-call score of the fitted dose curve at least 0.9, where 1 is the maximum; inconclusive = response in the unintended direction; inactive = score below 0.9.

Chain of Cellular tumor antigen p53 (Homo sapiens) (P04637 whole entry, looked up): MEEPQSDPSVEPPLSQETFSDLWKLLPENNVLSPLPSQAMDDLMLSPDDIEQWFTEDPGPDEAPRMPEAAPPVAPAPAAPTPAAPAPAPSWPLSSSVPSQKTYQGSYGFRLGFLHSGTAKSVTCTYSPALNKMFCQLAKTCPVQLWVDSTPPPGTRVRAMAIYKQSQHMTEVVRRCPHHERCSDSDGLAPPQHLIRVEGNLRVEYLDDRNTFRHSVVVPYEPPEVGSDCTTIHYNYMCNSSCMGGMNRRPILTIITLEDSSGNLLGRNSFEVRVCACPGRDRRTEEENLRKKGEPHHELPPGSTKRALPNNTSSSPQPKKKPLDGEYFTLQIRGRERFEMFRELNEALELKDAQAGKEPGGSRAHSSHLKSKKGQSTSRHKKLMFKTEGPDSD
Chain of Ratio of Nucleoli Translocation and Cytoplasm, AR (gene 367) (P10275 whole entry, looked up): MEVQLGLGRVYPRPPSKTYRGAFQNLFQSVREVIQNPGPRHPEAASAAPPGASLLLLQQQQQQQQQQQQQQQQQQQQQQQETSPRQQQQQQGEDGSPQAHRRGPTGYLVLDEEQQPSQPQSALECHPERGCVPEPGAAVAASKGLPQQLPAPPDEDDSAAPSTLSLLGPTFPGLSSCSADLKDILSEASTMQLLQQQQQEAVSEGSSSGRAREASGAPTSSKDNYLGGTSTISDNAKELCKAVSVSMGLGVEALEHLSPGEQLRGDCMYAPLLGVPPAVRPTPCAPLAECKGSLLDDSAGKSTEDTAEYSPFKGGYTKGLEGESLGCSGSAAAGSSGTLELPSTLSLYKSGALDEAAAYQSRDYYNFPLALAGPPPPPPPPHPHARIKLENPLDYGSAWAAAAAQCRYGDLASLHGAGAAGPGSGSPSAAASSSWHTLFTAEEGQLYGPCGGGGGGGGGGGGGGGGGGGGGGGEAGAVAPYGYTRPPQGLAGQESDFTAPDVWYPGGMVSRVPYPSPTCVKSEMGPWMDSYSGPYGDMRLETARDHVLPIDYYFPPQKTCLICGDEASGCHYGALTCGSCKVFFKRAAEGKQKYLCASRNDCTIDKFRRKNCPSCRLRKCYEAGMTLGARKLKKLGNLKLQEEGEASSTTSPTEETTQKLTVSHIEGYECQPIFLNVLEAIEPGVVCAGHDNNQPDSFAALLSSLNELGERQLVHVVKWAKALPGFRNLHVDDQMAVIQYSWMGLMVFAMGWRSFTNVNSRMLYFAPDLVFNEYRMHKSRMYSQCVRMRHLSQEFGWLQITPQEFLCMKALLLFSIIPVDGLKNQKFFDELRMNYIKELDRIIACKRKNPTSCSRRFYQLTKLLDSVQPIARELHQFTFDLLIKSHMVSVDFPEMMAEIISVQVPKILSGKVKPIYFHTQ
Chain of Nucleoli Translocation, AR (gene 367) (P10275 whole entry, looked up): as above
Chain of Luciferin 4-monooxygenase (Photinus pyralis) (P08659 whole entry, looked up): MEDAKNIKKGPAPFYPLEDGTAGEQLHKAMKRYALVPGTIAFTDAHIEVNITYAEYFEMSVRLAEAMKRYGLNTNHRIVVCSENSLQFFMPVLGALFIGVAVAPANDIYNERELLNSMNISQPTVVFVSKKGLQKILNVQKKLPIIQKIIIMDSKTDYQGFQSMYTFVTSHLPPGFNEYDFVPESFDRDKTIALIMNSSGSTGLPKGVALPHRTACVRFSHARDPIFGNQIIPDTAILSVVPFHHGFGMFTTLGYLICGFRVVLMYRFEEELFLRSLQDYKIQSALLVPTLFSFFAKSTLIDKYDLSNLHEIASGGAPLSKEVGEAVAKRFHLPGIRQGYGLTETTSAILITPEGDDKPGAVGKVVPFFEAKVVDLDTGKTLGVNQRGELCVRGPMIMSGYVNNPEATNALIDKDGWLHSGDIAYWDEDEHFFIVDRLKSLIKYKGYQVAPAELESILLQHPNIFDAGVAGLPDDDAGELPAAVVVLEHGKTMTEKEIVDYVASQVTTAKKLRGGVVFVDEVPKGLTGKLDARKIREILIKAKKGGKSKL

In the case of `c1ccc2cc3c(cc2c1)-c1cccc2cccc-3c12`, the AC50 in assay [1] is 3.24 µM (active); in assay [2], 11 µM (active); in [4] it was 4.58 µM (active); in [5], 1.98 µM (active); in assay [8], 1.19 µM (active). Besides, the result in assay [3], in assay [6], in [7], in assay [9], in [10] and in assay [11] was inactive. The result in [12], in assay [13], in assay [14], in assay [15], in [16] and in assay [17] was inactive.
